Test results taken from PubChem BioAssay (Tox21).
“And” between values parts separate entries of the source, which are not always exact repeats. Equal values may be shown once. Results filed as inconclusive are left out. Where a call stands in place of a potency, no number is given. The source made the active and inactive calls. The call rests on the fitted dose curve; in most records, active means well fitted inhibition curve with a large enough effect in the signal ratio in the repeat runs (not every such curve was filed as active); inconclusive means weak or mixed curves, or effect the other way; inactive means flat fitted curve, though single readings scatter; the % refers to the signal ratio.

Test: cAMP Responsive Elements (CRE) small molecule antagonists, cell-based qHTS assay (AID 1963591)
Settings: CRE-bla HEK293T, beta-lactamase FRET ratio; series mostly up to 92.4 µM
Excerpt: U.S. Tox21 Program National Center for Advancing Translational Sciences [NCATS] Division of Preclinical Innovation [DPI] U.S. Environmental Protection Agency [EPA] National Institutes of Environmental Health Sciences [NIEHS] National Toxicology Program [NTP] U.S. Food and Drug Administration [FDA] Tox21 Assay Overview: CREB (cyclic-AMP Responsive Element Binding Protein) is a cellular transcription factor. It binds to certain DNA sequences called cAMP Responsive Elements (CRE) and regulates the transcription of the genes. […] This cell line can be used to find agonists/antagonists of the cyclic AMP signaling pathway. The activation of the report gene under culture conditions can be detected by fluorescence intensity. This cell line has been used to screen the Tox21 10K compound library to […].
Tox21 Assay Protocol Summary: CRE-bla Hek 293T cells were suspended in assay medium (DMEM containing 10% dialyzed FBS, 0.1 mM NEAA, 1 mM sodium pyruvate and 25 mM HEPES) and dispensed at 2,000 cells/4 uL /well into 1536-well black wall/clear bottom plates using a Multidrop Combi (ThermoFisher Scientific, Waltham, MA) dispenser. After the assay plates were incubated at 37 C/5% CO2 for 18 hrs, 23 nL of compounds dissolved in DMSO, positive controls or DMSO only was transferred to the assay plate by a pintool workstation (Kalypsys, San Diego, CA), followed by addition of 1 […] uL of 1.25uM NKH477 (0.25 uM as final concentration) in assay medium using a Flying Reagent Dispenser (Aurora Discovery, San Diego, CA). The plates were incubated at 37 C and 5% CO2 for 3 hrs. Then 1 uL of LiveBLAzer B/G FRET substrate (Invitrogen, Carlsbad, CA) was added to each well using Bioraptr Flying Reagent Dispenser (FRD, Aurora Discovery, San Diego, CA). The plates were incubated at room temperature for 2 h.
Potency means the concentration at half of the fitted maximal effect.

SMILES | Potency
CCC(Cc1c(I)cc(I)c(N)c1I)C(=O)O (stereo not given) | inactive
O=C1c2c(O)cccc2Cc2cccc(O)c21 | inactive
COc1ccc(OC)cc1 | inactive
CCCC(CCC)C(=O)O | inactive
Cc1cn([C@H]2C[C@H](N=[N+]=[N-])[C@@H](CO)O2)c(=O)[nH]c1=O | inactive
COC(=O)C(C)Oc1ccc(Oc2ncc(C(F)(F)F)cc2Cl)cc1 (stereo not given) | inactive
C[C@H]1C[C@H]2[C@@H]3CCC4=CC(=O)C=C[C@]4(C)[C@@]3(F)[C@@H](O)C[C@]2(C)[C@@]1(O)C(=O)CO | inactive
O=C(O)c1cccc([N+](=O)[O-])c1 | inactive
NC(CO)(CO)CO | inactive
O=C(O)c1ccccc1Nc1cccc(C(F)(F)F)c1 | inactive
CC(C)C(=O)Nc1ccc([N+](=O)[O-])c(C(F)(F)F)c1 | inactive
O=C1NC(=O)c2ccccc21 | inactive
CCCCCCCCCCCCOC(=O)c1cc(O)c(O)c(O)c1 | 21.6 µM (active) and 45.2 µM (active)
CC(CCl)OP(=O)(OC(C)CCl)OC(C)CCl (stereo not given) | inactive
CC(=O)c1ccccn1 | inactive
CN(C)CCOC(=O)COc1ccc(Cl)cc1 | inactive
CC(CCC(=O)O)(c1ccc(O)cc1)c1ccc(O)cc1 | inactive
NS(=O)(=O)c1cc(C(=O)O)c(NCc2ccco2)cc1Cl | inactive
COC(=O)C1CCC(C(=O)OC)CC1 (stereo not given) | inactive
OCCOCCOCCO | inactive

SMILES | Potency
COc1cc2c(c(OC)c1OC)-c1ccc(OC)c(=O)cc1[C@@H](NC(C)=O)CC2 | inactive
CC(C)(Oc1ccc(C2CC2(Cl)Cl)cc1)C(=O)O (stereo not given) | inactive
Cc1cccc(C(=O)O)c1 | inactive
CCCCC(CC)COC(=O)C(C#N)=C(c1ccccc1)c1ccccc1 (stereo not given) | inactive
CCCCC(CC)COC(=O)c1ccc(N(C)C)cc1 (stereo not given) | inactive
CCCCNC(N)=O | inactive
NC(=NCCCCCCN=C(N)/N=C(\N)Nc1ccc(Cl)cc1)/N=C(\N)Nc1ccc(Cl)cc1 | inactive
CC(C)OC(=O)COc1ccc(Cl)cc1Cl | inactive
Cc1ccnc2c1NC(=O)c1cccnc1N2C1CC1 | inactive
c1ccc2[nH]cnc2c1 | inactive
O=S1(=O)CC=CC1 | inactive
O=C(O)CCCCC(=O)O | inactive
CCCCCCCCCCO | inactive
CN(C)c1nc(N(C)C)nc(N(C)C)n1 | inactive
O=C(O)c1cc(C(=O)O)cc(S(=O)(=O)O)c1 | inactive
Cc1ccccc1Cl | inactive
CC(=O)Oc1ccc(C)cc1 | inactive
c1ccc2cc3c(ccc4ccccc43)cc2c1 | inactive
NC(=O)c1ncn([C@@H]2O[C@H](CO)[C@@H](O)[C@H]2O)n1 | inactive
Cc1ccc(C(C)C)cc1 | inactive
